# Active and inactive are the calls of the source. How the source made its calls: active means hit-call score of the fitted dose curve at least 0.9, where 1 is the maximum; inactive means score below 0.9.
# Columns and labels:
# [1] = target: Bile acid receptor (Homo sapiens) (UniProt Q96RI1); test: ATG_IR1_CIS: Attagene CIS-FACTORIAL HepG2 Assay for human Nuclear Receptor Subfamily 1 Group H Member 4 (NR1H4), IR1 submotif (AID 2282946); details: IR1 reporter transcription, actives raise or lower the signal
# Outline: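 HepG2 cells transiently transfected with multiple cis-promoter-driven reporter units to measure endogenous transcription factor activity; 24 h exposure. Reporter mRNA read by RT-PCR, FAM labelling, HpaI digestion and capillary electrophoresis. Bidirectional fit versus DMSO.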
# [2] = ATG_GRE_CIS: Attagene CIS-FACTORIAL HepG2 Assay for human Glucocorticoid Response Elements (GRE) (AID 2282947); details: HepG2 GRE cis-reporter, Attagene multiplex mRNA; actives raise or lower the signal
# Outline: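 Transiently transfected HepG2 cells carrying GRE cis-reporter units (endogenous TF activity) dosed 24 h; reporter mRNA quantified by RT-PCR, 6-FAM labelling, HpaI digestion and capillary electrophoresis. Bidirectional fit versus DMSO baseline.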
# [3] = ATG_ISRE_CIS: Attagene CIS-FACTORIAL HepG2 Assay for human Interferon Regulatory Factor 1 (IRF1) binding to an Interferon-Stimulated Response Element (ISRE) (AID 2282948); details: HepG2 ISRE cis-reporter (Attagene), mRNA transcription readout; actives raise or lower the signal
# Outline: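 HepG2 cells transiently transfected with multiplexed cis-promoter reporter units; after 24 h compound exposure, reporter mRNA quantified by RT-PCR, FAM labelling, HpaI digestion and capillary electrophoresis. Bidirectional fit versus DMSO baseline.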
# [4] = ATG_M_32_CIS: Attagene CIS-FACTORIAL HepG2 Assay for M32 Transcription Factor (Internal Marker) (AID 2282949); details: HepG2 Attagene cis-factorial M32 reporter, mRNA; actives raise or lower the signal;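 further: background control marker of the multiplexed CIS panel rather than a real target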
# Outline: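 HepG2 cells transiently transfected with multiplexed cis-regulated reporter units, dosed 24 h. Reporter mRNA quantified by RT-PCR, 6-FAM labelling, HpaI digestion and capillary electrophoresis; bidirectional fit vs DMSO.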
# [5] = ATG_M_06_CIS: Attagene CIS-FACTORIAL HepG2 Assay for M06 Transcription Factor (Internal Marker) (AID 2282950); details: HepG2 Attagene CIS-FACTORIAL M06 internal marker reporter; actives raise or lower the signal
# Outline: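 One of many multiplexed endpoints: HepG2 reporter mRNA after 24 h dosing, detected by RT-PCR and capillary electrophoresis fluorescence; gain or loss of signal analysed against DMSO.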
# [6] = target: Hypoxia-inducible factor 1-alpha (Homo sapiens) (UniProt Q16665); test: ATG_HIF1a_CIS: Attagene CIS-FACTORIAL HepG2 Assay for human Hypoxia Inducible Factor 1 (HIF1A) (AID 2282951); details: HepG2 Attagene cis-factorial HIF1a reporter transcription; actives raise or lower the signal
# Outline: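 Endogenous-TF cis reporter readout, human HepG2 cells, 24 h incubation; mRNA detected via RT-PCR and capillary electrophoresis fluorescence; DMSO-normalised bidirectional fitting.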
# [7] = target: Hepatocyte nuclear factor 6 (Homo sapiens) (UniProt Q9UBC0); test: ATG_HNF6_CIS: Attagene CIS-FACTORIAL HepG2 Assay for human Hepatocyte Nuclear Factor 6 (HNF6) (AID 2282952); details: HepG2 Attagene cis-factorial HNF6 reporter transcription; actives raise or lower the signal
# Outline: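 Transiently transfected HepG2 cells expressing cis-regulated reporter transcription units were exposed to chemical for 24 h in a 24-well format. Reporter transcript abundance was determined by fluorescence capillary electrophoresis.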
# [8] = target: Heat shock factor protein 1 (Homo sapiens) (UniProt Q00613); test: ATG_HSE_CIS: Attagene CIS-FACTORIAL HepG2 Assay for human Heat Shock Transcription Factor 1 (HSE) (AID 2282953); details: HepG2 HSE cis-reporter, Attagene RNA transcription; actives raise or lower the signal
# Outline: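 Using HepG2 with transfected cis-driven reporter constructs, compound effects on endogenous factor activity are scored as reporter mRNA change at 24 h. Detection: RT-PCR, HpaI digestion, capillary electrophoresis; bidirectional fitting to DMSO.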
# [9] = ATG_MRE_CIS: Attagene CIS-FACTORIAL HepG2 Assay for human Metal Responsive Element (MRE) (AID 2282954); details: HepG2 MRE cis-reporter transcription, Attagene multiplex; actives raise or lower the signal
# Outline: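 HepG2 cells transiently transfected with cis-element-driven reporter units; mRNA measured 24 h after dosing. Reporter transcripts quantified by RT-PCR, FAM labelling, HpaI digestion and capillary electrophoresis; bidirectional fit versus DMSO.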
# [10] = ATG_PBREM_CIS: Attagene CIS-FACTORIAL HepG2 Assay for human Phenobarbital-responsive Enhancer Module (PBREM) (AID 2282955); details: HepG2 PBREM cis-reporter, Attagene multiplexed transcription; actives raise or lower the signal
# Outline: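 Readout: reporter mRNA, fluorescent RT-PCR fragments separated by capillary electrophoresis. System: HepG2 transiently transfected with cis-regulated reporter units. Exposure: 24 h. Analysis: bidirectional, DMSO baseline.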
# [11] = target: Paired box protein Pax-6 (Homo sapiens) (UniProt P26367); test: ATG_Pax6_CIS: Attagene CIS-FACTORIAL HepG2 Assay for human Paired Box 6 (PAX6) (AID 2282956); details: HepG2 CIS-FACTORIAL PAX6 reporter transcription, RNA readout; actives raise or lower the signal
# Outline: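 HepG2 cells transiently transfected with multiplexed cis-promoter reporter units (endogenous TF activity) were dosed for 24 h. Reporter mRNA was quantified by RT-PCR, 6-FAM labeling, HpaI digestion and capillary electrophoresis; bidirectional fitting versus DMSO baseline.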
# [12] = ATG_RORE_CIS: Attagene CIS-FACTORIAL HepG2 Assay for human RAR-related Orphan Receptor Element (RORE) (AID 2282959); details: HepG2 Attagene cis-factorial RORE reporter, mRNA; actives raise or lower the signal
# Outline: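 Measured here: transcript induction of a cis-regulated reporter in HepG2 cells transiently transfected via FuGene 6. After 24 h, RNA was processed by RT-PCR and fluorescent capillary electrophoresis; DMSO defined baseline activity.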
# [13] = ATG_Sox_CIS: Attagene CIS-FACTORIAL HepG2 Assay for human SRY-box transcription factor (SOX) (AID 2282960); details: HepG2 Attagene cis-factorial SOX reporter, mRNA; actives raise or lower the signal
# Outline: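 Using transiently transfected HepG2 cells, reporter transcription driven by cis elements was assessed 24 h after dosing. Signal was fluorescence of capillary-separated RT-PCR products, with DMSO defining baseline activity.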
# [14] = target: Transcription factor Sp1 (Homo sapiens) (UniProt P08047); test: ATG_Sp1_CIS: Attagene CIS-FACTORIAL HepG2 Assay for human Specificity Protein 1 (Sp1) (AID 2282961); details: HepG2 Sp1 cis-reporter transcription, actives raise or lower the signal
# Outline: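 After transient transfection of HepG2 cells with cis-promoter reporter units and 24 h chemical treatment, reporter transcripts were quantified by RT-PCR and capillary electrophoresis fluorescence. Gain- and loss-of-signal fitted against DMSO.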
# [15] = ATG_SREBP_CIS: Attagene CIS-FACTORIAL HepG2 Assay for human Sterol Regulatory Element Binding (SREBP) (AID 2282962); details: HepG2 Attagene cis-factorial SREBP reporter, mRNA; actives raise or lower the signal
# Outline: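 HepG2 cells transiently transfected with multiplexed cis-element reporter units report endogenous transcription factor activity. After 24 h of chemical exposure, reporter mRNA was quantified by RT-PCR, 6-FAM labelling, HpaI digestion and capillary electrophoresis; bidirectional fits used DMSO as baseline.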
# [16] = target: Signal transducer and activator of transcription 3 (Homo sapiens) (UniProt P40763); test: ATG_STAT3_CIS: Attagene CIS-FACTORIAL HepG2 Assay for human Signal Transducer and Activator of Transcription 3 (STAT3) (AID 2282963); details: HepG2, Attagene cis-factorial STAT3 reporter transcription; actives raise or lower the signal
# Outline: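 HepG2 cells transiently transfected with multiple cis-element-driven reporter units report endogenous transcription factor activity. After 24 h compound exposure, reporter mRNA is measured by RT-PCR, 6-FAM labelling, HpaI digestion and capillary electrophoresis. Fitted bidirectionally versus DMSO.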
# [17] = ATG_TA_CIS: Attagene CIS-FACTORIAL HepG2 Assay for human TA Basal Promoter (AID 2282964); details: HepG2 Attagene CIS-factorial TA basal promoter reporter; actives raise or lower the signal
# Outline: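 Transient MRTU transfection of HepG2 preceded 24 h compound exposure. Reporter mRNA levels were then read by RT-PCR with capillary electrophoresis, and this background-control endpoint was fitted bidirectionally to DMSO.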
# [18] = ATG_PPRE_CIS: Attagene CIS-FACTORIAL HepG2 Assay for human Peroxisome Proliferator-activated Response Element (PPRE) (AID 2282958); details: HepG2 PPRE cis-element reporter, Attagene transcription factor profiling; actives raise or lower the signal
# Outline: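 After human HepG2 hepatoma cells were transiently transfected with cis-promoter reporter constructs, they were exposed to test chemicals for 24 hours. Reporter RNA was then reverse-transcribed, PCR-amplified, FAM-labeled, HpaI-digested and quantified by capillary electrophoresis.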
# [19] = ATG_TCF_b_cat_CIS: Attagene CIS-FACTORIAL HepG2 Assay for human T-Cell-Factor with beta-catenin (TCF/b-cat) (AID 2282965); details: HepG2 TCF/beta-catenin cis-reporter transcription, actives raise or lower the signal
# Outline: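 Cells of the HepG2 line carry transiently transfected reporter units whose promoters respond to endogenous factors. Twenty-four hours post-dosing, reporter mRNA induction is measured by fluorescent RT-PCR and capillary electrophoresis, with DMSO as baseline.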
# [20] = ATG_PXRE_CIS: Attagene CIS-FACTORIAL HepG2 Assay for human Pregnane X Receptor Element (PXRE) (AID 2282957); details: HepG2 Attagene CIS-FACTORIAL PXRE reporter, mRNA; actives raise or lower the signal
# Outline: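 Cis-element reporter mRNA in human hepatoma HepG2 cells is measured 24 h post-dosing by RT-PCR, primer-extension labeling and capillary electrophoresis; gain or loss of signal is fitted relative to DMSO.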
# Chain of Paired box protein Pax-6 (Homo sapiens) (P26367 whole entry, looked up): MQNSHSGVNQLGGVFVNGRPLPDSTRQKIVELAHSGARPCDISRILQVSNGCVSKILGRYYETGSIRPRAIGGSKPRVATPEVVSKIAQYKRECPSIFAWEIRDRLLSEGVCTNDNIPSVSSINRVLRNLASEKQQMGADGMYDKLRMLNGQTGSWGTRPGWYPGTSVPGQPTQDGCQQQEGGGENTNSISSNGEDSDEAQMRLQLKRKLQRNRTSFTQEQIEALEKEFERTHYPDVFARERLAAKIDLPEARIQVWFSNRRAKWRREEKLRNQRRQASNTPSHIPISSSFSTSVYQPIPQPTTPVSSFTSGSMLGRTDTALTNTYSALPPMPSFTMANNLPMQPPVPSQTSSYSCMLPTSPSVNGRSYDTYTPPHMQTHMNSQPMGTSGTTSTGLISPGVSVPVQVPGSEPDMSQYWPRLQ
# Chain of Heat shock factor protein 1 (Homo sapiens) (Q00613 whole entry, looked up): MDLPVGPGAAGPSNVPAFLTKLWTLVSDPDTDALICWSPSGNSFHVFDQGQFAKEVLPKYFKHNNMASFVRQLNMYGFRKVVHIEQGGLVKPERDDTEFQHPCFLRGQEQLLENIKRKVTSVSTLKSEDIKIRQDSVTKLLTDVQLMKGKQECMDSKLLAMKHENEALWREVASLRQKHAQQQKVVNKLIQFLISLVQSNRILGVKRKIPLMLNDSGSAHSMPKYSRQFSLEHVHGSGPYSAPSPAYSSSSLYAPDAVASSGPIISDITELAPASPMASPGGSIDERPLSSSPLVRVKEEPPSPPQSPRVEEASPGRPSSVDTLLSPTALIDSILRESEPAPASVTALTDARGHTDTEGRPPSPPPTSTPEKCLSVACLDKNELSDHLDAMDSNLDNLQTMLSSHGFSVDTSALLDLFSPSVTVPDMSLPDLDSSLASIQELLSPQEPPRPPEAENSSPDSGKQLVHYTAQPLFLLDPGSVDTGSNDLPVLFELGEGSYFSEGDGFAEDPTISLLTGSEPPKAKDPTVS
# Chain of Signal transducer and activator of transcription 3 (Homo sapiens) (P40763 whole entry, looked up): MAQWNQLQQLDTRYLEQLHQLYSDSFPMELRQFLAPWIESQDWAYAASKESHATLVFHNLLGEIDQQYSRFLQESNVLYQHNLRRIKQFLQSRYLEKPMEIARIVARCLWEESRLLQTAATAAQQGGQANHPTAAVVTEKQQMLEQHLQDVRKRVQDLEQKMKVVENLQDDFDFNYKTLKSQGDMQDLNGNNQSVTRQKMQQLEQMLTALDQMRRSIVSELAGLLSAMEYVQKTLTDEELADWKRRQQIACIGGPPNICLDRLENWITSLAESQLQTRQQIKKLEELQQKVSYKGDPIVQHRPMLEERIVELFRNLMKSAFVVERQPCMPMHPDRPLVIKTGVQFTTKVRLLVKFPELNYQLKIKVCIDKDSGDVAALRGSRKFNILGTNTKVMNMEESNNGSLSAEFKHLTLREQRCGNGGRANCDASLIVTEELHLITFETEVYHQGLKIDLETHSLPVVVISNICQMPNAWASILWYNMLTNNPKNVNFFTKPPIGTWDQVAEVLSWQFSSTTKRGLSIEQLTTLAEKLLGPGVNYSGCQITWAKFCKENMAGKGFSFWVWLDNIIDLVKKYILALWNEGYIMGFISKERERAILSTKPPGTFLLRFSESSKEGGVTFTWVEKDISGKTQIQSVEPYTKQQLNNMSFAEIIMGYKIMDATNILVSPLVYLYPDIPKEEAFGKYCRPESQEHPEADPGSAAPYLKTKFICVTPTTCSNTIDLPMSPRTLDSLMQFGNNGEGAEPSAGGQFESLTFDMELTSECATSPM
# Chain of Hypoxia-inducible factor 1-alpha (Homo sapiens) (Q16665 whole entry, looked up): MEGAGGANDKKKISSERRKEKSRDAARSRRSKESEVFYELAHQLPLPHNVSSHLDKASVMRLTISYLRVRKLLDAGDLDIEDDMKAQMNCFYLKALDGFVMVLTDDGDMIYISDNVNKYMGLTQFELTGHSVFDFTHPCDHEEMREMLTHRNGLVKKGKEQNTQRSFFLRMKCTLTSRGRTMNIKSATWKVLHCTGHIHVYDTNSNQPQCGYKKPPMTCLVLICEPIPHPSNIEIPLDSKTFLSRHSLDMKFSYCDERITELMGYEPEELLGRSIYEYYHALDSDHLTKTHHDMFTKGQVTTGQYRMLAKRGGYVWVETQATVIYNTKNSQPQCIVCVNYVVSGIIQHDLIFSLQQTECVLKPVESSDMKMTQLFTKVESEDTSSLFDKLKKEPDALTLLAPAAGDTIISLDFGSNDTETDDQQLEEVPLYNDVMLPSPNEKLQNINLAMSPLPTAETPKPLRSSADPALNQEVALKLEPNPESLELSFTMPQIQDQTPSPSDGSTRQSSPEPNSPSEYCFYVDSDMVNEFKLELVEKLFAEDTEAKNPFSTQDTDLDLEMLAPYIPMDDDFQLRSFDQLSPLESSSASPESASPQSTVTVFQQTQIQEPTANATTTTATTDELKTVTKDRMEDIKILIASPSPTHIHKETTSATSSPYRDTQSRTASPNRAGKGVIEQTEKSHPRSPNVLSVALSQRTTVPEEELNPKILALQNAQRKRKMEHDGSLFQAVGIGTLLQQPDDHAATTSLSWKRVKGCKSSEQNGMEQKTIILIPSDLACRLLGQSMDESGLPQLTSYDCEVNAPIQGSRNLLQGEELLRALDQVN
# Chain of Transcription factor Sp1 (Homo sapiens) (P08047 whole entry, looked up): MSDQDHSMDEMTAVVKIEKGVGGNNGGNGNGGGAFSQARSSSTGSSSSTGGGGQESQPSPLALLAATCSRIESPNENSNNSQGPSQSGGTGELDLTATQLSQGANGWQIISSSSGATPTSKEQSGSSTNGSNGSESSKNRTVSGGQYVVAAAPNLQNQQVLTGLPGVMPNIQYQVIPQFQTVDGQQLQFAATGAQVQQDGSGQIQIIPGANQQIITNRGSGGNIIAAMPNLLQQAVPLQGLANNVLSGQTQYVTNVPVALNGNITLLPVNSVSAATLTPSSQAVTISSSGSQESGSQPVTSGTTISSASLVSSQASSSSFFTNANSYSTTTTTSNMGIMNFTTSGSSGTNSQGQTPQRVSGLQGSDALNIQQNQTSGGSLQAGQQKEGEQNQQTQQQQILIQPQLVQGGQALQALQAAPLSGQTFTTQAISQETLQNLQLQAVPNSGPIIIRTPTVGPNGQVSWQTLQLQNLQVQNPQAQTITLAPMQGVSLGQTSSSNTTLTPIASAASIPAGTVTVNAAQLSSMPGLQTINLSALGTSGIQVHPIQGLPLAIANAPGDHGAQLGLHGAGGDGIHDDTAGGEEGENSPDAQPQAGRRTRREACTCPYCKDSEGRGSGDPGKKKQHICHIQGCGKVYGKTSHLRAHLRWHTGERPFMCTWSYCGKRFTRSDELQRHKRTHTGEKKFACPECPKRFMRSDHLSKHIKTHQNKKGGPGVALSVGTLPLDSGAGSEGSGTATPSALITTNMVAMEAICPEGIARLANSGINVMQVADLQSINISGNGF
# Chain of Bile acid receptor (Homo sapiens) (Q96RI1 whole entry, looked up): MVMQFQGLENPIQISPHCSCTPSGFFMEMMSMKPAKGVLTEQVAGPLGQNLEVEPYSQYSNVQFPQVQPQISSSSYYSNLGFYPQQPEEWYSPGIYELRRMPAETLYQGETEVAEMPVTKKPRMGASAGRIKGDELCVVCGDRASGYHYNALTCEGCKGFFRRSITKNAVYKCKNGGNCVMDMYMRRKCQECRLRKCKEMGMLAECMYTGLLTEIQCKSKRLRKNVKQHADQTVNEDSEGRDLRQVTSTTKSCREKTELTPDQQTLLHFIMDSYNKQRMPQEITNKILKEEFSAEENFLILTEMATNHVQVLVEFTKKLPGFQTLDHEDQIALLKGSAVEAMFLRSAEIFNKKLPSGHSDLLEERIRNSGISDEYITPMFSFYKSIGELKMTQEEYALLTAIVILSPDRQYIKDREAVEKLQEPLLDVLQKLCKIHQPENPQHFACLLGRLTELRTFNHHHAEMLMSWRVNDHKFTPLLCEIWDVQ
# Chain of Hepatocyte nuclear factor 6 (Homo sapiens) (Q9UBC0 whole entry, looked up): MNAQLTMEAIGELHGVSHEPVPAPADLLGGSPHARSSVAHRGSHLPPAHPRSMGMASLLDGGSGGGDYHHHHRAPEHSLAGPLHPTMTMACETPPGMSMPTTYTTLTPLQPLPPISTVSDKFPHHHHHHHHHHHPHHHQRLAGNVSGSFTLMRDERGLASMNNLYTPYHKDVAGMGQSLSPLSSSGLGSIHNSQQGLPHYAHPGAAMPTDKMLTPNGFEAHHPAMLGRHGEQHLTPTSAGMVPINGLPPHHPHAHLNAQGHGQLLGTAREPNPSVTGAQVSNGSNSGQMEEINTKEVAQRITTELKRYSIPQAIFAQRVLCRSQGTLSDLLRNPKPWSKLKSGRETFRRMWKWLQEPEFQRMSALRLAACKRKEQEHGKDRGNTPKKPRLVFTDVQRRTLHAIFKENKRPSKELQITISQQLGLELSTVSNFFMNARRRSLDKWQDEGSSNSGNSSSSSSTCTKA
smiles,measurement,setting,value
O=C(O)C=CC(F)(C(F)(F)F)C(F)(F)F,outcome,[1],inactive
same,outcome,[2],inactive
same,outcome,[3],inactive
same,outcome,[4],inactive
same,outcome,[5],inactive
same,outcome,[6],inactive
same,outcome,[7],inactive
same,outcome,[8],inactive
same,outcome,[9],inactive
same,outcome,[10],inactive
same,outcome,[11],inactive
same,outcome,[12],inactive
same,outcome,[13],inactive
same,outcome,[14],inactive
same,outcome,[15],inactive
same,outcome,[16],inactive
same,outcome,[17],inactive
ClC1=C(Cl)C2(Cl)C3C(Cl)C(Cl)CC3C1(Cl)C2(Cl)Cl (stereo not given),AC50,[1],17.1 µM (active)
same,outcome,[2],inactive
same,outcome,[3],inactive
same,outcome,[4],inactive
same,outcome,[5],inactive
same,outcome,[6],inactive
same,outcome,[7],inactive
same,AC50,[8],50 µM (active)
same,AC50,[9],41.2 µM (active)
same,outcome,[10],inactive
same,outcome,[11],inactive
same,outcome,[18],inactive
same,outcome,[12],inactive
same,outcome,[13],inactive
same,outcome,[14],inactive
same,outcome,[16],inactive
same,AC50,[17],39.1 µM (active)
same,AC50,[19],27.1 µM (active)
ClC(Cl)c1ccccc1,outcome,[2],inactive
same,outcome,[3],inactive
same,outcome,[4],inactive
same,outcome,[5],inactive
same,outcome,[6],inactive
same,outcome,[7],inactive
same,outcome,[8],inactive
same,outcome,[9],inactive
same,outcome,[10],inactive
same,outcome,[11],inactive
same,outcome,[20],inactive
same,outcome,[12],inactive
same,outcome,[13],inactive
same,outcome,[14],inactive
same,outcome,[15],inactive
same,outcome,[16],inactive
same,outcome,[17],inactive
Nc1cc2c3c(c1)C(c1ccccc1)=N[C@@H](NC(=O)c1cccnc1)C(=O)N3CC2,outcome,[2],inactive
same,outcome,[3],inactive
same,outcome,[4],inactive
same,outcome,[5],inactive
same,outcome,[7],inactive
same,outcome,[8],inactive
same,AC50,[9],71.5 µM (active)
same,AC50,[10],41.9 µM (active)
same,outcome,[11],inactive
same,AC50,[20],26.5 µM (active)
same,outcome,[18],inactive
same,AC50,[12],17.5 µM (active)
same,outcome,[13],inactive
same,outcome,[14],inactive
same,AC50,[15],66.8 µM (active)
same,outcome,[16],inactive
same,outcome,[17],inactive
same,outcome,[19],inactive
N#C/C=C/c1ccccc1,outcome,[1],inactive
same,outcome,[2],inactive
same,outcome,[3],inactive
same,outcome,[4],inactive
same,outcome,[5],inactive
same,outcome,[7],inactive
same,outcome,[8],inactive
same,outcome,[9],inactive
same,outcome,[10],inactive
same,outcome,[11],inactive
same,outcome,[20],inactive
same,outcome,[12],inactive
same,outcome,[13],inactive
same,outcome,[14],inactive
same,outcome,[16],inactive
same,outcome,[17],inactive
same,outcome,[19],inactive
c1ccc2c(c1)sc1ccccc12,outcome,[1],inactive
same,outcome,[2],inactive
same,outcome,[3],inactive
same,outcome,[4],inactive
same,outcome,[5],inactive
same,outcome,[7],inactive
same,outcome,[8],inactive
same,outcome,[9],inactive
same,outcome,[10],inactive
same,outcome,[11],inactive
same,outcome,[18],inactive
same,outcome,[12],inactive
same,outcome,[13],inactive
same,outcome,[14],inactive
same,outcome,[15],inactive
same,outcome,[16],inactive
same,outcome,[17],inactive
same,outcome,[19],inactive
Nc1ccc(Cl)cc1,outcome,[2],inactive
same,outcome,[3],inactive
same,outcome,[4],inactive
same,outcome,[5],inactive
same,outcome,[6],inactive
same,outcome,[7],inactive
same,outcome,[8],inactive
same,outcome,[9],inactive
same,outcome,[10],inactive
same,outcome,[11],inactive
same,outcome,[18],inactive
same,outcome,[12],inactive
same,outcome,[13],inactive
same,outcome,[14],inactive
same,outcome,[16],inactive
same,outcome,[17],inactive
same,outcome,[19],inactive
CC(C)(C)c1ccc(O)cc1,outcome,[3],inactive
same,outcome,[4],inactive
same,outcome,[5],inactive
same,AC50,[6],76.7 µM (active)
same,outcome,[8],inactive
same,AC50,[9],164 µM (active)
same,AC50,[11],174 µM (active)
same,outcome,[12],inactive
same,AC50,[13],175 µM (active)
same,AC50,[14],175 µM (active)
same,AC50,[15],26.8 µM (active)
same,outcome,[16],inactive
same,outcome,[17],inactive
